Experimental data: publication PMC5540273 (PLoS ONE, 2017)

test system: T1, YANK2; conditions: concentration: 1 μM, replicates: in singlicate; n = 1
T1 construct: gene STK32B
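Note: KINOMEscan kinase panel screen.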

Compound | %Inh [%]
Nc1n[nH]c2cnc(-c3ccccc3)cc12 [SB-642124] | 0
CN(c1ccc(NC(=O)Nc2cc(C(F)(F)F)ccc2F)cc1)c1ccnc(Nc2ccc(S(N)(=O)=O)cc2)n1 [GW809893] | 0
CC(C)c1nc(-c2cccc(NS(=O)(=O)c3c(F)cccc3F)c2F)c(-c2ccnc(Nc3ccc(N4CCOCC4)nc3)n2)s1 [GSK2008607] | 48
O=C(Nc1cccc(-c2nn3ncccc3c2-c2ccnc(Nc3ccccc3)n2)c1)c1c(F)cccc1F [GSK198271] | 38
O=C(Nc1ccccc1F)NC1CCN(c2ccnc(Nc3ccc(F)cc3)n2)CC1 [GSK1379800] | 0
Cl.c1ccc(-c2ccc3c(Nc4ccc5[nH]ccc5c4)ccnc3c2)nc1 [GW440138] | 0
COc1ccc(CNC(=O)NC2CCN(c3ccnc(Nc4ccc(F)cc4)n3)CC2)cc1 [GSK1379788] | 0
CN(C)Cc1ccc(-c2ccc3c(Nc4ccc(Oc5ccccn5)cc4)ccnc3c2)o1 [GW567148] | 0
CNC(=O)c1ccccc1Nc1nc(Nc2ccc(N3CCOCC3)cc2)ncc1Cl.Cl [GSK1576028] | 30
CCS(=O)(=O)c1ccc(OC)c(Nc2nccc(-c3c(-c4cccc(NC(=O)c5c(F)cccc5F)c4)nn4ncccc34)n2)c1 [GSK326180] | 56
c1ccc(Oc2ccc(Nc3ccnc4cc(-c5ccc(CNCCN6CCOCC6)o5)ccc34)cc2)nc1 [GW567145] | 0
Cc1ccc(C)c(NC(=O)NC2CCN(c3ccnc(Nc4ccc(F)cc4)n3)C2)c1 (stereo not drawn) [GSK1379720] | 0
